Laboratory results reported in PubChem BioAssay (EPA / NIEHS).
Inconclusive results are not listed. The source holds several records for some structures; these can differ, active in one and inactive in another. The source made the active and inactive calls. How the source made its calls: active means hit-call score of the fitted dose curve at least 0.9, where 1 is the maximum; inconclusive means response in the unintended direction; inactive means score below 0.9.

How the values were obtained:
[1] = ATG_XTT_Cytotoxicity: Cytotoxicity Assessment in the Attagene TRANS-FACTORIAL HepG2 Assay (AID 2283584);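 on AC50: XTT signal for cell number as viability in transfected HepG2 cells; cells exposed to compound for 24 h before reading; active means loss of viability signal versus DMSO baseline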
In short: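 HepG2 cells transiently transfected with GAL4-UAS multiple reporter units, dosed 24 h; cytotoxicity read by XTT as loss of signal versus DMSO baseline.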

[2] = TOX21_p53_BLA_p2_viability: Viability Assessment in the Tox21 HCT-116 p53 Agonism Beta-lactamase Assay, Phase 2 (AID 2283591);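 further: compound exposure lasted 16 h at 37 °C; actives lower the ATP signal meaning cytotoxicity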
In short: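 Cytotoxicity readout: CellTiter-Glo ATP luminescence, 30 min at room temperature, after the beta-lactamase read. Cells were HCT116 exposed 16 h at 37C to compounds pin-transferred at 217-fold dilution from DMSO stocks.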

[3] = target: Cellular tumor antigen p53 (Homo sapiens) (UniProt P04637); assay: TOX21_p53_BLA_p2_ratio: Tox21 HCT-116 p53 Agonism Beta-lactamase Assay, Ratio, Phase 2 (AID 2283592)
Sequence of Cellular tumor antigen p53 (Homo sapiens) (P04637 whole entry, looked up): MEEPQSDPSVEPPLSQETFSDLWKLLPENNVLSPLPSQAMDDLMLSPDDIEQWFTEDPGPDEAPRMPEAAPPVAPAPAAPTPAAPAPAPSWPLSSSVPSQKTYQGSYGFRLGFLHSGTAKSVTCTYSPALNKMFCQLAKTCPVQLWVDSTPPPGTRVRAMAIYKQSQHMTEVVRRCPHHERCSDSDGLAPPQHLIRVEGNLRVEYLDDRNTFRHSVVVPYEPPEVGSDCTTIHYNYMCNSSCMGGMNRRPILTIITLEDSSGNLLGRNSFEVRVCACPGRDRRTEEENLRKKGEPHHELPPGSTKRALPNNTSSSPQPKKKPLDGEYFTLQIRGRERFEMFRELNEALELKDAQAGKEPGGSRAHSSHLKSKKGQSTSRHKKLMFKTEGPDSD
In short: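 HCT-116 cells with p53-responsive beta-lactamase reporter, 4000 cells/well, preincubated 5 h, then compound in DMSO (217-fold dilution) for 16 h at 37C. CCF4-AM substrate 2 h at room temperature; 460/530 nm emission ratio fitted upward versus DMSO.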

[4] = target: Cellular tumor antigen p53 (Homo sapiens) (UniProt P04637); assay: TOX21_p53_BLA_p3_ratio: Tox21 HCT-116 p53 Agonism Beta-lactamase Assay, Ratio, Phase 3 (AID 2283596)
In short: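 HCT116 p53-bla cells (4000/well) given compound in DMSO (217-fold dilution) after 5 h, incubated 16 h at 37C. CCF4-AM substrate 2 h at room temperature; 460/530 nm emission ratio, gain fitted against DMSO.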

[5] = TOX21_p53_BLA_p4_viability: Viability Assessment in the Tox21 HCT-116 p53 Agonism Beta-lactamase Assay, Phase 4 (AID 2283597);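 further: hits lower the luminescence signal meaning cytotoxicity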
In short: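 HCT-116 p53-bla cells, 4000/well, dosed after 5 h attachment and incubated 16 h at 37 °C, 5% CO2. Viability from CellTiter-Glo ATP luminescence after 30 min at room temperature, taken after the beta-lactamase read; loss of signal indicates cytotoxicity.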

[6] = target: Cellular tumor antigen p53 (Homo sapiens) (UniProt P04637); assay: TOX21_p53_BLA_p5_ratio: Tox21 HCT-116 p53 Agonism Beta-lactamase Assay, Ratio, Phase 5 (AID 2283599)
In short: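 Beta-lactamase reporter ratio (blue 460 nm over green 530 nm, 405 nm excitation) after 2 h CCF4-AM loading, in HCT-116 cells exposed 16 h at 37 C to compounds pinned at 217-fold dilution. Increases relative to DMSO baseline scored.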

[7] = TOX21_p53_BLA_p5_viability: Viability Assessment in the Tox21 HCT-116 p53 Agonism Beta-lactamase Assay, Phase 5 (AID 2283600)
In short: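 HCT-116 p53 beta-lactamase reporter cells, 4000/well, were exposed to compound (pin transfer, 217-fold dilution) for 16 hours at 37C. Cellular ATP was read by CellTiter-Glo luminescence after 30 min at room temperature.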

[8] = target: Cellular tumor antigen p53 (Homo sapiens) (UniProt P04637); assay: TOX21_p53_BLA_p4_ratio: Tox21 HCT-116 p53 Agonism Beta-lactamase Assay, Ratio, Phase 4 (AID 2283601)
In short: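 Signal is the blue/green (460nm/530nm) ratio of cleaved versus uncleaved CCF4-AM substrate, read after 2 h substrate loading. Cells were HCT116 carrying the p53-responsive beta-lactamase reporter, dosed 16 h at 37C, 5% CO2; CellTiter-Glo measured in parallel.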

[9] = TOX21_p53_BLA_p3_viability: Viability Assessment in the Tox21 HCT-116 p53 Agonism Beta-lactamase Assay, Phase 3 (AID 2283593);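 further: cells exposed to compound for 16 h before reading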
In short: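 Cellular ATP was quantified by CellTiter-Glo luminescence, read after 30 min at room temperature. Beforehand, HCT116 cells (4000/well) received compound 5 h post-seeding, 217-fold diluted from DMSO, then incubated 16 h at 37C.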

Measured: AC50

O=C1CCc2ccccc2O1
not listed: [9]
inactive: all other assays above

CCCCNC(=O)NS(=O)(=O)c1ccc(N)cc1
not listed: [5] | [9]
inactive: all other assays above

CCCCOCCOCCSC#N
not listed: [6] | [9]
inactive: all other assays above

NCCCCCCN
not listed: [5] | [9]
inactive: all other assays above

CC(=O)OCC=Cc1ccccc1
inactive: [1] | [2] | [3] | [4] | [5]

CCc1ccc(C=O)cc1
inactive: [1] | [2] | [3] | [4] | [7]

CCCCCCCCCCCCCCCCCC(=O)OCC(CC)CCCC (stereo not given)
not listed: [4] | [7]
inactive: all other assays above

CCCC1CCC(=O)O1 (stereo not given)
not listed: [6] | [7] | [9]
inactive: all other assays above

Fc1c(F)c(F)c(Br)c(F)c1F
not listed: [6] | [7] | [9]
inactive: all other assays above

CC(C)=CCC/C(C)=C/COC=O
not listed: [4] | [9]
inactive: all other assays above

CC(=O)C(C)=O
not listed: [4] | [6]
inactive: all other assays above

C=CC(=O)OCCOCCOCC
not listed: [5] | [9]
inactive: all other assays above

O=C(O)CN(CCN(CC(=O)O)CC(=O)O)CCN(CC(=O)O)CC(=O)O
not listed: [9]
inactive: all other assays above

Nc1cc([N+](=O)[O-])ccc1O
not listed: [8] | [9]
inactive: all other assays above

CC(=O)OCCOC(C)=O
inactive: [1] | [2] | [3] | [4] | [6] | [7] | [8]
active: [4] 87.2 µM

CC1=CCC(O)(C(C)C)CC1 (stereo not given)
not listed: [7] | [9]
inactive: all other assays above

O=C=NC1CCC(CC2CCC(N=C=O)CC2)CC1 (stereo not given)
inactive: [1] | [2] | [3] | [4] | [7]

O=P(c1ccccc1)(c1ccccc1)c1ccccc1
not listed: [4] | [6] | [8]
inactive: all other assays above

O=C(O)c1cccc(C(F)(F)F)c1
not listed: [5] | [6] | [9]
inactive: all other assays above

C=CC(=O)OCCn1c(=O)n(CCOC(=O)C=C)c(=O)n(CCOC(=O)C=C)c1=O
active: [1] 71 µM | [2] 46.1 µM | [5] 15.4 µM
inactive: [9] | [6] | [7] | [8]

CCCCCCCCC
not listed: [3] | [6] | [9]
inactive: all other assays above

O=c1cc(-c2ccccc2)oc2cc(O)cc(O)c12
active: [6] 22.3 µM
inactive: [1] | [2] | [9] | [4] | [7]

O=[N+]([O-])c1ccc(Nc2ccc(Nc3ccccc3)c(S(=O)(=O)O)c2)c([N+](=O)[O-])c1
inactive: [1] | [2] | [5] | [7]

C[C@H]1C[C@@H]2[C@H]([C@@H](O)C[C@@]3(C)[C@H]2CC[C@]3(O)C(=O)CO)[C@@]2(C)C=CC(=O)C=C12
not listed: [3] | [6] | [7]
inactive: all other assays above

Nc1cccc(S(=O)(=O)c2cccc(N)c2)c1
not listed: [3] | [5] | [6]
inactive: all other assays above

CSc1nc(NC2CC2)nc(NC(C)(C)C)n1
inactive: [1] | [2] | [6]

O=C(O)CCCCC1CCSS1 (stereo not given)
not listed: [3] | [6] | [8]
inactive: all other assays above

COCCCOc1ccnc(CS(=O)c2nc3ccccc3[nH]2)c1C (stereo not given)
not listed: [3] | [9]
inactive: all other assays above

CNC[C@H](O)c1cccc(O)c1
not listed: [3] | [5]
inactive: all other assays above

O=S(=O)(O)c1ccc(O)c2ncccc12
not listed: [3] | [5]
inactive: all other assays above

O=C[C@@H](O)[C@H](O)[C@H](O)CO
inactive: [1] | [2] | [9] | [7] | [8]

O=C(O)c1ccc(C(=O)O)cc1
not listed: [3] | [9]
inactive: all other assays above

C=C(C)C(=O)O
not listed: [3] | [6] | [8]
inactive: all other assays above

CCCCc1ccc(N)cc1
not listed: [3] | [7]
inactive: all other assays above

CC(C)=CCC[C@](C)(O)[C@@H]1CC=C(C)CC1
not listed: [3] | [5] | [9]
inactive: all other assays above

CC(C)c1cccc(O)c1
not listed: [3] | [5]
inactive: all other assays above

O=C(O)CCCCCCCC(=O)O
not listed: [3]
inactive: all other assays above

OCCOCCOCCOCCO
not listed: [3] | [5]
inactive: all other assays above

O=C(O)c1snc(Cl)c1Cl
not listed: [3] | [5]
inactive: all other assays above

CC(=O)[O][Al][O]C(C)=O
inactive: [1] | [2] | [7]

O=C1CCCCCCCCCCCCCCO1
not listed: [4] | [5] | [9]
inactive: all other assays above

c1ccc(CCCc2ccccn2)cc1
not listed: [3] | [5]
inactive: all other assays above

C=CC(=O)OCC(O)COc1ccccc1 (stereo not given)
inactive: [1] | [7]
active: [2] 45.5 µM | [9] 75.6 µM | [5] 48.2 µM | [8] 37.6 µM

COc1ccc(Nc2ccccc2)c(C)c1
not listed: [3] | [6] | [8]
inactive: all other assays above

CCCCCC=CCC(=O)OC
inactive: [1] | [2] | [9] | [4] | [7]

CNC(=O)Oc1ccc2c(c1)[C@]1(C)CCN(C)[C@@H]1N2C
not listed: [3] | [5] | [6]
inactive: all other assays above

CCCCCCCCCC=O
not listed: [3] | [5] | [6]
inactive: all other assays above

C=C(C)C(=O)Nc1ccc(Cl)c(Cl)c1
inactive: [1] | [2] | [9] | [4] | [6] | [7] | [8]
active: [4] 56.1 µM | [6] 74.7 µM | [8] 68 µM

Cc1ccccc1C=O
not listed: [3] | [9]
inactive: all other assays above

CC1(CO)CN(c2ccccc2)NC1=O (stereo not given)
inactive: [1] | [2] | [4] | [6]

CN(C)CCOCCN(C)C
not listed: [3] | [6]
inactive: all other assays above

CN(CCOc1ccc(CC2SC(=O)NC2=O)cc1)c1ccccn1 (stereo not given)
not listed: [3] | [7]
inactive: all other assays above

CC(C)CCCCCCCOC(=O)c1ccc(C(=O)OCCCCCCCC(C)C)c(C(=O)OCCCCCCCC(C)C)c1
inactive: [1] | [2] | [4] | [6] | [8]

c1cc(C(c2ccc(OCC3CO3)cc2)c2ccc(OCC3CO3)cc2)ccc1OCC1CO1 (stereo not given)
inactive: [1] | [2] | [9] | [7]

CC(=O)C(=O)O
not listed: [3] | [5] | [9]
inactive: all other assays above

CC1CCC(C(C)CS)CC1S (stereo not given)
inactive: [3] | [9] | [4] | [6] | [7]
active: [1] 152 µM

NNc1nc(-c2ccc(N)cc2)cs1
not listed: [2] | [9]
inactive: all other assays above

CC(=O)c1c(C)cc(C(C)(C)C)cc1C
not listed: [2] | [4]
inactive: all other assays above

NCCOCCO
not listed: [2] | [7] | [8]
inactive: all other assays above

CCCCCCOC(=O)CCCCC
not listed: [2] | [5] | [7]
inactive: all other assays above

O=C1CCCCCCCCCCOCCCCO1
not listed: [2] | [9]
inactive: all other assays above

O=C(O)C[C@H](O)C[C@H](O)/C=C/c1c(C2CC2)nc2ccccc2c1-c1ccc(F)cc1
not listed: [2] | [9]
inactive: all other assays above

CC(C)[C@@H]1CC[C@@H](C)CC1=O
not listed: [2] | [7]
inactive: all other assays above

CCCCCCCCCCCCCCCC(=O)OC[C@H](O)[C@H]1OC(=O)C(O)=C1O
not listed: [2] | [5] | [6]
inactive: all other assays above

CCC(=O)/C=C/C1C(C)=CCCC1(C)C (stereo not given)
inactive: [1] | [3] | [9] | [4] | [6]

CO[Si](CCCn1c(=O)n(CCC[Si](OC)(OC)OC)c(=O)n(CCC[Si](OC)(OC)OC)c1=O)(OC)OC
inactive: [1] | [3] | [9] | [5] | [8]
